{
  "source": "PubChem BioAssay AID1626",
  "about": "(SRMLSC, 2009)",
  "note": "Where “and” joins values, the source holds several entries; their conditions need not be identical. Equal entries are not always repeated. The campaign covered roughly 220,000 compounds. About 2,000 (0.91%) were called active. Not shown: some 2% with an inconclusive outcome. These entries were drawn from the full list. Results with a measured potency or affinity are listed apart. Values without a mark were called inactive. No stated cut-off is given here; in the data, inconclusive means inhibition above about 80% without an active follow-up result; inactive means below that; test concentration not stated here.",
  "data": [
    {"test": "M. tuberculosis H37Rv growth inhibitors, H37Rv strain (AID 1626);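 further: bacteria incubated seven days before Alamar blue readout; 0% = bacteria only wells and 100% = bacteria with antibiotic wells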", "conditions": "hits give high values, concentration not given here", "values": [
      {"smiles": "CC(C)CN1C(=O)C(NC(=O)C2CC2)(C(F)(F)F)C2=C1CC(C)(C)CC2=O", "note": "(stereo not given)", "inhibition": "-4.55%"},
      {"smiles": "COc1ccc(-n2c(SCC(=O)N/N=C/c3ccccc3OCC(=O)O)nc3ccccc3c2=O)cc1", "inhibition": "-3.87%"},
      {"smiles": "COc1ccc(-c2cc(C(=O)OCC(=O)N(C)C)c3ccccc3n2)cc1", "inhibition": "-8.2%"},
      {"smiles": "N#CCCN/N=C(\\Cc1nc2ccccc2[nH]1)c1ccccc1", "inhibition": "-0.45%"},
      {"smiles": "COc1cc(C(C)=O)ccc1COc1ccc(C(=O)OCC(=O)NC2CCS(=O)(=O)C2)cc1OC", "note": "(stereo not given)", "inhibition": "1.52%"},
      {"smiles": "O=C(O)CCn1cc(/C=C\\C(=O)c2ccc(Cl)cc2)c(-c2cccc(Br)c2)n1", "inhibition": "-1.2%"},
      {"smiles": "CCN(CC)CCCNc1cc(C)nc2cc(-c3cccs3)nn12", "inhibition": "-2.4%"},
      {"smiles": "CC(Oc1ccc(Cl)cc1Cl)c1nc(-c2ccc(NC(=O)c3cccnc3)cc2)no1", "note": "(stereo not given)", "inhibition": "76.2%"},
      {"smiles": "CC(Oc1ccc(Cl)cc1Cl)c1nc(-c2ccc(NC(=O)c3ccccn3)cc2)no1", "note": "(stereo not given)", "inhibition": "-3.67%"},
      {"smiles": "CCCOc1ccc(-c2nc(OC)c3ccccc3n2)cc1", "inhibition": "77%"},
      {"smiles": "O=C(/C=C/c1ccc(Br)cc1)c1ccc(NC(=O)c2ccco2)cc1", "inhibition": "10.8%"},
      {"smiles": "Nc1ccc(/C=C/C(=O)c2ccco2)cc1", "inhibition": "78.3%"},
      {"smiles": "S=c1[nH]c2ccccc2[nH]1", "inhibition": "-2.67%"},
      {"smiles": "S=c1[nH]c2cc3ccccc3cc2[nH]1", "inhibition": "73.9% and 72.9%"},
      {"smiles": "O=C(Cc1ccc(S(=O)(=O)N2CCCC2)s1)Nc1nc2c(s1)CCCC2", "inhibition": "1.89%"},
      {"smiles": "Cc1ccccc1COc1ccc(/C=C(\\C#N)C(N)=O)cc1", "inhibition": "6.69%"},
      {"smiles": "CCOc1ccc(OCCN(C)Cc2ccccc2)cc1", "inhibition": "4.01%"},
      {"smiles": "COc1cc(-c2nc3ccc4ccccc4c3c3c2CCC3)ccc1O", "inhibition": "20.8%"},
      {"smiles": "COc1cc(-c2nc3ccc4ccccc4c3c3c2CCC3)cc(OC)c1OC", "inhibition": "-4.59%"},
      {"smiles": "Cc1cc(-c2cccc([N+](=O)[O-])c2)nc2ccc3ccccc3c12", "inhibition": "-9.17%"},
      {"smiles": "Oc1ccc(-c2nc3ccc4ccccc4c3c3c2CCC3)cc1O", "inhibition": "1.26%"},
      {"smiles": "Cc1ccc(/C=C/C(=O)NCc2ccncc2)cc1", "inhibition": "7.66%"},
      {"smiles": "Cn1c(N)c(C(=O)COC(=O)C2CCCC2)c(=O)n(C)c1=O", "inhibition": "-2.87%"},
      {"smiles": "Cc1ccc(S(=O)(=O)N(C)C)cc1NC(=S)NNC(=O)C(N)=O", "inhibition": "1.54%"},
      {"smiles": "CCCCCCC(=O)N(O)C1CC(=O)N(c2ccc(Cl)cc2)C1=O", "note": "(stereo not given)", "inhibition": "7.87%"},
      {"smiles": "CCOCCOC(=O)c1cccc(NC(=O)OCC)c1", "inhibition": "-3.13%"},
      {"smiles": "C=CCn1c(O)c(N=NC(=O)CNC(=O)/C=C/c2ccco2)c2ccccc21", "inhibition": "-15.1%"},
      {"smiles": "OCc1nc2ccccc2n1/N=C/c1cccs1", "inhibition": "1.55%"},
      {"smiles": "Cc1cc2ncn(/N=C/c3cccnc3)c2cc1C", "inhibition": "7.38%"},
      {"smiles": "Cc1cc2ncn(/N=C/c3cc(Br)ccc3O)c2cc1C", "inhibition": "-5.04%"},
      {"smiles": "O=[N+]([O-])c1ccc(O)c(/C=N/n2c(CO)nc3ccccc32)c1", "inhibition": "-3.46%"},
      {"smiles": "Cc1ccc(/C=N/n2c(C)nc3ccccc3c2=O)s1", "inhibition": "-1.18%"},
      {"smiles": "Cc1nc2ccccc2n1/N=C/c1cccnc1", "inhibition": "-6.36%"},
      {"smiles": "OCCN(CCO)CC(O)COc1ccc(C23CC4CC(CC(C4)C2)C3)cc1", "note": "(stereo not given)", "inhibition": "24.6%"},
      {"smiles": "CCC1CCCCN1CCCNC(=O)Cn1nc(-c2ccc(C)cc2)ccc1=O", "note": "(stereo not given)", "inhibition": "-8.72%"},
      {"smiles": "O=C(CSc1nnc(-c2ccco2)n1Cc1ccco1)Nc1ccccc1", "inhibition": "-2.58%"},
      {"smiles": "Cc1cccc(NP(=O)(Oc2ccccc2F)Oc2ccccc2F)c1C", "inhibition": "1.18%"},
      {"smiles": "O=C(NCc1ccccc1)c1ccccc1-c1nc2ccccc2[nH]1", "inhibition": "4.78%"},
      {"smiles": "CCOC(=O)Cc1c(C)nc2c(-c3ccc(Cl)cc3)c(C)[nH]n2c1=O", "inhibition": "78.8%"},
      {"smiles": "Cc1ccc(-c2csc(NC(=O)CSc3nc(C)cc(=O)[nH]3)n2)cc1", "inhibition": "1.91%"},
      {"smiles": "OC(c1cc(C(F)(F)F)nc2c(Cl)cc(Cl)cc12)C1CCCCN1", "note": "(stereo not given)", "inhibition": "49.4%"},
      {"smiles": "Clc1ccc(-c2cc(-c3nnc4n3CCCCC4)c3ccccc3n2)cc1", "inhibition": "71.9%"},
      {"smiles": "CCN(CC)S(=O)(=O)c1ccc(N2CCCC2)c(NC(=O)CC(C)(C)C)c1", "inhibition": "-7.98%"},
      {"smiles": "O=C(Nc1cc(Sc2ccccn2)cc([N+](=O)[O-])c1)c1ccc(Cl)cc1", "inhibition": "7.55%"},
      {"smiles": "COC(=O)c1cc(OC)c(OC)cc1NC(=S)Nc1cc(Cl)ccc1OC", "inhibition": "-12%"},
      {"smiles": "Nc1ccc(Nc2nc(-c3cc4ccccc4oc3=O)cs2)cc1", "inhibition": "-8.26%"},
      {"smiles": "O=C(Nc1nc(-c2cc3ccccc3oc2=O)cs1)c1ccco1", "inhibition": "-2.76%"},
      {"smiles": "CC1=C(C(=O)Nc2ccccc2)C2(CCCCC2)C(C#N)=C(S)N1", "inhibition": "-2.79%"},
      {"smiles": "Cc1ccc(S(=O)(=O)N(C)C)cc1NC(=O)COC(=O)CCC(=O)c1cccs1", "inhibition": "0.54%"},
      {"smiles": "COc1ccc2c(c1)c(C(=O)CN1CCN(C(=O)c3ccco3)CC1)c(C)n2C", "inhibition": "3.66%"},
      {"smiles": "Cc1ccc(NCC(=O)c2ccc([N+](=O)[O-])cc2)cc1", "inhibition": "6.43%"},
      {"smiles": "COc1ccc(C(CC(=O)c2ccc(C)cc2)Nc2ccc([N+](=O)[O-])cc2)cc1", "note": "(stereo not given)", "inhibition": "13.5%"},
      {"smiles": "CC1(C)CC(=O)c2sc(N3CCCCC3)nc2C1", "inhibition": "1.75%"},
      {"smiles": "Fc1ccc(-c2nnn3c2nc(NCc2ccccc2)c2ccccc23)cc1", "inhibition": "-3.18%"},
      {"smiles": "Cn1nc(C(F)(F)F)c2cc(NC(=O)OCc3ccc(F)cc3)sc21", "inhibition": "-0.24%"},
      {"smiles": "COc1ccc(COC(=O)Nc2cc3c(C(F)(F)F)nn(C)c3s2)cc1", "inhibition": "0.73%"},
      {"smiles": "COc1ccc(CNC(=O)COC(=O)/C=C/c2ccc(Cl)cc2)cc1", "inhibition": "2.04%"},
      {"smiles": "COc1ccc(-c2nc(N)n(C(=O)c3ccccc3)n2)cc1", "inhibition": "6.59%"},
      {"smiles": "O=C(NC1CCCCCC1)c1ccc(=O)n(Cc2ccccc2)n1", "inhibition": "-0.36%"},
      {"smiles": "CC(C)COC(=O)c1ccccc1C(=O)OCC(C)C", "inhibition": "-10%"},
      {"smiles": "COC(=O)c1ccc2c(c1O)C(=O)c1ccccc1C2=O", "inhibition": "1.91%"},
      {"smiles": "CCOC(=O)c1c(C)oc2c1c(CN1CCN(CCO)CC1)c(O)c1ccccc12", "inhibition": "3.65%"},
      {"smiles": "O=C(CN1CC=C(c2ccccc2)CC1)NC(=O)NCc1ccco1", "inhibition": "-3.79%"},
      {"smiles": "COc1ccc(-c2cc3ccccc3n2CC(O)CN2CCN(CCO)CC2)cc1", "note": "(stereo not given)", "inhibition": "4.8%"},
      {"smiles": "OC(CN1CCN(c2ccccc2)CC1)Cn1c2ccccc2c2ccccc21", "note": "(stereo not given)", "inhibition": "11.9%"},
      {"smiles": "COc1ccc(-c2cc3ccccc3n2CC(O)CN2CCCCC2)cc1", "note": "(stereo not given)", "inhibition": "3%"},
      {"smiles": "CCOc1ccc(CN2CCN(C(=O)c3ccccc3)CC2)cc1", "inhibition": "0.42%"},
      {"smiles": "Cc1ccc(OCC(O)CN2CCN(CC(O)COc3ccc(C)cc3)CC2)cc1", "note": "(stereo not given)", "inhibition": "2.23%"},
      {"smiles": "OC(COc1ccccc1)Cn1c2ccccc2c2ccccc21", "note": "(stereo not given)", "inhibition": "41.6%"},
      {"smiles": "O=C(c1ccco1)N1CCN(CC(O)Cn2c3ccccc3c3ccccc32)CC1", "note": "(stereo not given)", "inhibition": "1.44%"},
      {"smiles": "Cc1ccc(OCC(O)Cn2c3ccccc3c3ccccc32)cc1", "note": "(stereo not given)", "inhibition": "72.7%"},
      {"smiles": "O=C(N/N=C/c1c(Cl)cccc1Cl)c1ccccc1F", "inhibition": "65.5%"},
      {"smiles": "O=C(CNc1ccccc1)NN=C1CCCC1", "inhibition": "-7.1%"},
      {"smiles": "COc1cccc(CNC(=O)CCC2CCCN(C(=O)c3cscn3)C2)c1", "note": "(stereo not given)", "inhibition": "-1.29%"},
      {"smiles": "CCOC(=O)N1CCN(C(=O)Nc2ccc(NC(=O)N3CCN(C(=O)OCC)CC3)cc2)CC1", "inhibition": "-0.49%"},
      {"smiles": "COc1ccccc1/C=C/C(=O)N1CCOCC1", "inhibition": "-12.7%"},
      {"smiles": "O=C(NCCCN1CCOCC1)/C(=C/c1ccc(F)cc1)NC(=O)c1ccccc1", "inhibition": "-5.09%"},
      {"smiles": "CC1(C)NC(=O)N(CC(=O)Nc2cc(S(=O)(=O)N3CCOCC3)ccc2N2CCOCC2)C1=O", "inhibition": "0.65%"},
      {"smiles": "C=CCNC(=O)NC(=O)COC(=O)[C@H](C)NS(=O)(=O)c1c(C)c(C)cc(C)c1C", "inhibition": "0.16%"},
      {"smiles": "COC(=O)c1ccc(Cn2cnc3c(cnn3-c3ccc(C)c(C)c3)c2=O)o1", "inhibition": "-9.12%"},
      {"smiles": "COc1ccc2c(c1)CCCN2C(N)=O", "inhibition": "-8.08%"},
      {"smiles": "C=CCn1c(SCc2csc(-c3ccc(Cl)cc3)n2)nnc1-c1ccccc1OC", "inhibition": "7.93%"},
      {"smiles": "C=CCn1c(SCC(=O)c2ccc(O)c(O)c2)nnc1-c1ccccc1OC", "inhibition": "-2%"},
      {"smiles": "COc1cc(NS(=O)(=O)c2ccc(NC(=O)NC3CCCCC3)cc2)nc(OC)n1", "inhibition": "-5.16%"},
      {"smiles": "Cc1cccc(C(=O)N2CCC(=O)N(C(COCc3cccc(Cl)c3)Cc3ccccc3)CC2)c1", "note": "(stereo not given)", "inhibition": "-0.5%"},
      {"smiles": "O=C(CCN1C(=O)C2CCCCC2C1=O)Nc1ccc(F)c(F)c1F", "note": "(stereo not given)", "inhibition": "-4.84%"},
      {"smiles": "O=C(CCN1C(=O)C2CCCCC2C1=O)Nc1nc(-c2ccccc2)cs1", "note": "(stereo not given)", "inhibition": "6.05%"},
      {"smiles": "CCOC(=O)C1(CC2CCCCO2)CCN(C(=O)NCc2ccccc2)CC1", "note": "(stereo not given)", "inhibition": "4.64%"},
      {"smiles": "COc1ccc(-c2cc(C(F)(F)F)nc(N3CCOCC3)n2)cc1", "inhibition": "-0.92%"},
      {"smiles": "Nc1c(Cl)nc(-c2ccccc2)nc1Cl", "inhibition": "0.39%"},
      {"smiles": "c1ccc(-c2cnc(-c3ccccc3)nc2)cc1", "inhibition": "-5.94%"},
      {"smiles": "O=C(CCN1C(=O)C2C3C=CC(C3)C2C1=O)Nc1nccs1", "note": "(stereo not given)", "inhibition": "-5.43%"},
      {"smiles": "O=C1CNC(=S)N1CCc1ccc(Cl)cc1", "inhibition": "-6.23%"},
      {"smiles": "CCc1ccccc1NC(=O)CN(C)C(=O)CSc1nn(-c2ccc(F)cc2)c(=S)s1", "inhibition": "-11.2%"},
      {"smiles": "COc1ccc(-c2nc(C(F)(F)F)c(OC)o2)cc1OC", "inhibition": "-0.95%"}
    ]}
  ]
}
